For some of these results: Results with a measured potency or affinity are listed apart. The source made the active and inactive calls. Unless noted, the rule behind the calls is not given here.
Experiments:
[1] = antimalarial activity against Dd2 strain (AID 2302;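 active = growth inhibition above 50% at the single 2 µM test dose, taken to imply half-maximal potency below 2 µM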;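 note: 0% = DMSO untreated growth and 100% = chloroquine plus artemisinin killed control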); conditions: P. falciparum Dd2 in RBCs, LDH growth readout, 72 h; at 2 µM; hits give high values
[2] = human hepatoma cell viability loss – ATP luminescence, cytotoxicity control for P. falciparum antimalarial project, primary screen (AID 2303;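 active = inhibition above 50%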;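 note: 0% = DMSO wells and 100% = digitonin-killed cells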); conditions: HepG2 viability, 24-48 h, at 10 µM, hits give high values
[3] = target: L-lactate dehydrogenase (Plasmodium falciparum (isolate CDC / Honduras)) (UniProt Q27743); assay: PfLDH activity inhibition – cell lysate, 3D7 strain, counter-screen for P. falciparum growth inhibition project (AID 2304);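 note: 0% = vehicle and 100% = reference inhibitor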; conditions: P. falciparum 3D7 crude extract, LDH APAD/NBT absorbance; at 2 µM; hits give high values
[4] = inhibition of 3D7 malaria parasite growth – strain 3D7 (AID 2306);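 note: 0% = DMSO wells and 100% = chloroquine plus artemisinin control wells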; conditions: P. falciparum 3D7 erythrocytic growth, LDH absorbance, 72 h; at 2 µM; hits give high values
[5] = target: Calcium-dependent protein kinase 1 (Plasmodium falciparum (isolate 3D7)) (UniProt P62344); assay: PfCDPK1 kinase inhibitors, biochemical, TCAMS library (AID 1159585; cut-off not given, nearly all actives have IC50 up to about 0.98 µM;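 note: inhibitors leave more ATP so luminescence rises with inhibition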); conditions: recombinant PfCDPK1, Kinase-Glo ATP depletion luminescence
[6] = target: Plasmodium falciparum protein kinase 6 (PK6, PF3D7_1337100) (UniProt Q8IDW1); assay: PfPK6 kinase inhibitors, biochemical, TCAMS library (AID 1159586); conditions: recombinant PfPK6, Kinase-Glo ATP depletion luminescence
[7] = target: Protein kinase 7 (PK7), Plasmodium falciparum 3D7 (PF3D7_0213400) (UniProt Q7YTF7); assay: inhibition of Plasmodium PK7 catalytic activity – biochemical, TCAMS antimalarial set, Kinase-Glo luminescence (AID 1159587); conditions: recombinant PfPK7, Kinase-Glo ATP depletion luminescence
[8] = target: Calcium-dependent protein kinase 4 (Plasmodium falciparum (isolate 3D7)) (UniProt Q8IBS5); assay: PfCDPK4 kinase inhibitors, biochemical, TCAMS library (AID 1159588; cut-off not given, nearly all actives have IC50 up to about 0.91 µM); conditions: recombinant PfCDPK4, Kinase-Glo ATP depletion luminescence
Chain of Calcium-dependent protein kinase 4 (Plasmodium falciparum (isolate 3D7)) (Q8IBS5 whole entry, looked up): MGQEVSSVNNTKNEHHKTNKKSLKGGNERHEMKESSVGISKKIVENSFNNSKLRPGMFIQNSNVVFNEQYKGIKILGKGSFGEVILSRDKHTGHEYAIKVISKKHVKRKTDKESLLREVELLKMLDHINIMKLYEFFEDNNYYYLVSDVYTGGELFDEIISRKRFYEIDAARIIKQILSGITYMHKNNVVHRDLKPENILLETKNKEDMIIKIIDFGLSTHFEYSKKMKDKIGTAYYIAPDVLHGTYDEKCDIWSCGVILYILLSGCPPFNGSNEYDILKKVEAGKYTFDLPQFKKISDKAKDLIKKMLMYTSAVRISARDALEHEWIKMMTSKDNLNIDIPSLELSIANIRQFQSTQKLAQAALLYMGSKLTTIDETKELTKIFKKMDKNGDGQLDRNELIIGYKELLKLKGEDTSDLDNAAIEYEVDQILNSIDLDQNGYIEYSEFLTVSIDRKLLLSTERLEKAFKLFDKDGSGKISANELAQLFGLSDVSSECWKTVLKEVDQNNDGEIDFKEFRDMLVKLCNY

Chain of Calcium-dependent protein kinase 1 (Plasmodium falciparum (isolate 3D7)) (P62344 whole entry, looked up): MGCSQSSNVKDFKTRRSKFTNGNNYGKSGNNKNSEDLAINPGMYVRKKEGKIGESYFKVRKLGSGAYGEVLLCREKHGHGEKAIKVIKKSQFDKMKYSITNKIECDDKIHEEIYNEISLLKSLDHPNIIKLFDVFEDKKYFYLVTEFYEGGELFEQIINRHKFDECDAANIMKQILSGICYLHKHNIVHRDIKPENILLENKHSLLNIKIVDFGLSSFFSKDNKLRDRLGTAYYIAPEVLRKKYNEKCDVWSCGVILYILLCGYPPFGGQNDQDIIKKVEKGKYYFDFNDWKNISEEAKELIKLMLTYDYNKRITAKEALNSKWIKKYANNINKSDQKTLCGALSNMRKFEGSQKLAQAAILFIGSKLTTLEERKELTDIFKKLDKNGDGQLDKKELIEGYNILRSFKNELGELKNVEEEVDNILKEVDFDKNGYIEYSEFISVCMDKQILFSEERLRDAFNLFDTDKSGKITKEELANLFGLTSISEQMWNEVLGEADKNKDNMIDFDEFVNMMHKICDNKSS
Chain of Plasmodium falciparum protein kinase 6 (PK6, PF3D7_1337100) (Q8IDW1 1-305): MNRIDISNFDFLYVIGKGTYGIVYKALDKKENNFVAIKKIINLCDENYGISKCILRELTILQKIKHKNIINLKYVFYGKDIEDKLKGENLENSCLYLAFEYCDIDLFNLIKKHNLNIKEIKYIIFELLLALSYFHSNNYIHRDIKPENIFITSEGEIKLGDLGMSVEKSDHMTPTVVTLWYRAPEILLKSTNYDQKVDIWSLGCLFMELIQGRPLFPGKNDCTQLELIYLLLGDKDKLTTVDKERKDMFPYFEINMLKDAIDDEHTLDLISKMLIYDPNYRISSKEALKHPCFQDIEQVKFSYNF
Chain of L-lactate dehydrogenase (Plasmodium falciparum (isolate CDC / Honduras)) (Q27743 whole entry, looked up): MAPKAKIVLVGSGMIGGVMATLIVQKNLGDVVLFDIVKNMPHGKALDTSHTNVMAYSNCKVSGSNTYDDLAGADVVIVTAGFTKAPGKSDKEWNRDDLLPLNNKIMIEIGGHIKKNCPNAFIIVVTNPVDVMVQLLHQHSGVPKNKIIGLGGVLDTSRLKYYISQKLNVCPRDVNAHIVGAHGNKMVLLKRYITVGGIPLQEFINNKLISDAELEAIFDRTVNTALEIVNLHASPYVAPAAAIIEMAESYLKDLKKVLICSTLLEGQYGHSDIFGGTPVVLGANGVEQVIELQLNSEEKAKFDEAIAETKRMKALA
Chain of Protein kinase 7 (PK7), Plasmodium falciparum 3D7 (PF3D7_0213400) (Q7YTF7 1-343): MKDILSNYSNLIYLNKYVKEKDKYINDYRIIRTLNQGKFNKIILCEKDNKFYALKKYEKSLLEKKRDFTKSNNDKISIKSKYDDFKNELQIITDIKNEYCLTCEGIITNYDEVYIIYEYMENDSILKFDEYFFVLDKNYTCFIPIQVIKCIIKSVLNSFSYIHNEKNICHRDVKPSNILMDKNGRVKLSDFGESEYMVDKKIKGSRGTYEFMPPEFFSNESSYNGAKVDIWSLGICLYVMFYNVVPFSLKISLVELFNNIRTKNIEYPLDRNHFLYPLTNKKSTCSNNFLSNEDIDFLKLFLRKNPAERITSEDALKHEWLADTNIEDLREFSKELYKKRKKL

CN1CCC(C(=O)Nc2cccc(-c3cccc(-c4nc5ccc(F)cc5[nH]4)c3)c2)CC1
active: growth inhibition [4] 101%
inactive: growth inhibition [1] 27% | inhibition [2] 32% | inhibition [3] 0% | outcome [5] | outcome [6] | outcome [7] | outcome [8]

CC[C@H]1CN(CCCn2c3ccccc3c3ccccc32)[C@@H](CC)CN1
active: inhibition [2] 69% | growth inhibition [4] 89%
inactive: growth inhibition [1] -3% | inhibition [3] -6% | outcome [5] | outcome [6] | outcome [7] | outcome [8]

CN(C)Cc1cccc(-c2ccc(NC(=O)c3ccc4c(=O)n(CCN5CCCCC5)cnc4c3)cc2)c1
active: growth inhibition [1] 67% | growth inhibition [4] 101%
inactive: inhibition [2] 23% | inhibition [3] -1% | outcome [5] | outcome [6] | outcome [7] | outcome [8]

Cc1cc(N[C@@H](CC(C)C)C(=O)NCCOc2ccccc2)nc(NCCc2ccc(F)cc2)n1
active: growth inhibition [1] 54% | growth inhibition [4] 95%
inactive: inhibition [2] 25% | inhibition [3] 1% | outcome [5] | outcome [6] | outcome [7] | outcome [8]

Fc1ccc(Nc2ccnc3cc(-c4cccc(CNCCN5CCOCC5)c4)ccc23)c(Cl)c1
active: growth inhibition [1] 99% | growth inhibition [4] 100%
inactive: inhibition [2] 26% | inhibition [3] -1% | outcome [5] | outcome [6] | outcome [7] | outcome [8]

CN(CCO)Cc1ccc(-c2ccc(NS(=O)(=O)c3cccc4cccnc34)cc2)cc1
active: growth inhibition [1] 84% | growth inhibition [4] 99%
inactive: inhibition [2] 28% | inhibition [3] -1% | outcome [5] | outcome [6] | outcome [7] | outcome [8]

COc1c(CNCCCCCCNCc2cc(Cl)c3ccccc3c2OC)cc(Cl)c2ccccc12
active: inhibition [2] 100% | growth inhibition [4] 96%
inactive: growth inhibition [1] 45% | inhibition [3] -4% | outcome [5] | outcome [6] | outcome [7] | outcome [8]

CCCN(CC1CC1)c1ncc(-c2cccc(CNCc3ccccc3O)c2)cn1
active: growth inhibition [1] 98% | growth inhibition [4] 97%
inactive: inhibition [2] 15% | inhibition [3] -8% | outcome [5] | outcome [6] | outcome [7] | outcome [8]

Cc1cccc(CNc2nc(C)cc(N[C@@H](Cc3ccccc3)C(=O)NCCc3ccccc3)n2)c1
inactive: inhibition [2] 24% | inhibition [3] 2% | outcome [5] | outcome [6] | outcome [7] | outcome [8]
active: growth inhibition [1] 85% | growth inhibition [4] 99%

Cn1cncc1C(=O)Nc1cccc(-c2cccc(-c3nc4ccc(F)cc4[nH]3)c2)c1
inactive: growth inhibition [1] 45% | inhibition [2] 16% | inhibition [3] 3% | outcome [5] | outcome [6] | outcome [7] | outcome [8]
active: growth inhibition [4] 102%

Cc1cccc2[nH]c(-c3cccc(-c4ccc(NC(=O)C(C)C(=O)NC(C)C)cc4)c3)nc12 (stereo not given)
active: growth inhibition [4] 85%
inactive: growth inhibition [1] 26% | inhibition [2] 13% | inhibition [3] -3% | outcome [5] | outcome [6] | outcome [7] | outcome [8]

c1ccc(CCNc2ncnc3c2[nH]c2ccccc23)cc1
inactive: inhibition [3] -1% | outcome [5] | outcome [6] | outcome [7] | outcome [8]
active: growth inhibition [1] 94% | inhibition [2] 50% | growth inhibition [4] 95%

c1ccc(-n2ncc(CNCc3ccc(-c4cccc(-c5nc6ccccc6[nH]5)c4)cc3)n2)cc1
active: growth inhibition [4] 94%
inactive: growth inhibition [1] 9% | inhibition [2] 21% | inhibition [3] 3% | outcome [5] | outcome [6] | outcome [7] | outcome [8]

CCN1CCN(c2cc(C)c3cc(NC(=O)c4ccc(N(CC)CC)cc4)ccc3n2)CC1
inactive: growth inhibition [1] 41% | inhibition [2] 38% | inhibition [3] 1% | outcome [5] | outcome [6] | outcome [7] | outcome [8]
active: growth inhibition [4] 95%

CC(=O)Nc1nc(C(=O)Nc2cccc(-c3ccc(-c4nc5ccc(F)cc5[nH]4)cc3)c2)cs1
inactive: growth inhibition [1] 32% | inhibition [3] -4% | outcome [5] | outcome [6] | outcome [7] | outcome [8]
active: inhibition [2] 54% | growth inhibition [4] 101%

CC(C)NCc1ccc(-c2ccc(-c3nc4ccc(C(F)(F)F)cc4[nH]3)s2)cc1
inactive: inhibition [2] 30% | inhibition [3] 1% | outcome [5] | outcome [6] | outcome [7] | outcome [8]
active: growth inhibition [1] 94% | growth inhibition [4] 101%

O=C(/C=C/c1ccc(Cl)c(Cl)c1)NCCCCCN1CCC(NC(=O)c2ccc([N+](=O)[O-])cc2)CC1
inactive: growth inhibition [1] 6% | inhibition [2] 36% | inhibition [3] -2% | outcome [5] | outcome [6] | outcome [7] | outcome [8]
active: growth inhibition [4] 100%

Cc1ccc2nc(-c3cc(-c4cccc(C#N)c4)cnc3N)[nH]c2c1
inactive: inhibition [2] 40% | inhibition [3] 1% | outcome [5] | outcome [6] | outcome [7] | outcome [8]
active: growth inhibition [1] 99% | growth inhibition [4] 100%

CCOc1cc(CC)ccc1C1CCN(CCN2CCC(NC(=O)c3ccc(-c4ccc(C#N)cc4)cc3)CC2)CC1
active: growth inhibition [1] 71% | growth inhibition [4] 100%
inactive: inhibition [2] 32% | inhibition [3] 6% | outcome [5] | outcome [6] | outcome [7] | outcome [8]

O=C(Cc1ccccc1)NC(CCN1CCC(O)(c2cccc(C(F)(F)F)c2)CC1)c1ccc(Cl)c(Cl)c1 (stereo not given)
inactive: growth inhibition [1] 32% | inhibition [2] 25% | inhibition [3] 1% | outcome [5] | outcome [6] | outcome [7] | outcome [8]
active: growth inhibition [4] 96%

Source: PubChem BioAssay
